Bioassay records: PubChem BioAssay, SRMLSC
A340 absorber = compounds absorbing at 340 nm; compound absorbance at 340 nm, fold over control; fold change at 10 µM; 65,000 tested, under 10 active;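 active = at 10 µM dose, initial 340 nm absorbance at least 2 fold that of control wells; inactive = change under 2 fold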;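 note: initial absorbance extrapolated from kinetic A340 decline of NADH oxidation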
Spn MK inh = S. pneumoniae mevalonate kinase inhibition | 65,000 compounds, 0.48% hits | purified MK, PK/LDH-coupled NADH absorbance 340 nm | inhibition, % at 10 µM;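 active = ranked among the strongest by inhibition in the single 10 µM screen, a fixed top-ranked set picked for dose follow-up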
Autofluor 339 = intrinsic fluorescence of library compounds, ex339/em460 – biochemical, MLSMR library, data from DPM-DC assay, artefact control, profiling panel | compound autofluorescence, ex339/em460 nm, NADH buffer; hits give high values; 1 = no-compound wells, NADH background | AID 709 | fluorescence fold increase at 10 µM | 65,000 compounds, 5.5% hits;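 active = at 10 µM, mean starting fluorescence two-fold or more over control wells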;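 note: signal is the first read of a kinetic run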
NADH coupling = blocks coupling enzymes of NAD/NADH assays | coupled PK/LDH NADH assays, four targets | IC50, µM (series often up to 10 µM) | 65,000 compounds, 0.02% hits | AID 774;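 active = single-dose screening hits from any of four coupled enzyme assays that gave an IC50 when retested across doses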;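 note: the DPM-DC format reads NADH fluorescence rather than 340 nm absorbance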
DPM-DC inhibit = blocks S. pneumoniae diphosphomevalonate decarboxylase. 65,000 compounds, 0.49% hits. purified DPM-DC, PK/LDH coupled NADH fluorescence. calls only at 10 µM. AID 556;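 active = the 320 compounds with the highest percent inhibition in the single-dose primary screen, excluding strongly autofluorescent ones, cut at about 32% in these data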;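 note: kinetic rate of NADH fluorescence loss reporting ADP formed by the decarboxylase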
Spn PMK inh = inhibitors of Streptococcus pneumoniae phosphomevalonate kinase; purified PMK, PK/LDH-coupled NADH absorbance 340 nm; inhibition, % at 10 µM; 65,000 compounds, 0.49% hits; AID 539;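 active = top-ranked compounds by inhibition in the single 10 µM screen, taking a fixed number of the strongest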
Each line names hits and unclear results; the compound was inactive in the other large screens; [ ] = dose if it differs, or a comment. Hits are enriched below; roughly 6.5% of the tested compounds scored in any of these assays.

COc1ccc(-c2cn3c(C)c(C(=O)Nc4cc(NC(C)=O)ccc4OC)sc3n2)cc1	Autofluor 339 3.39 (not shown: DPM-DC inhibit)
COc1ccc(OC)c(S(=O)(=O)N(C)CC(=O)N2CCN(c3cccc(Cl)c3)CC2)c1	none
COCCNc1cc(C)c(C#N)c2nc3ccccc3n12	Autofluor 339 2.3 (not shown: DPM-DC inhibit)
CCOc1ccc(CNC(=O)CCn2c(=O)oc3ccccc32)cc1OC	none
CC(Sc1nnc(Cn2c(=O)sc3ccccc32)n1C)c1ccccc1 (stereo not drawn)	none
CC1CCCCN1C(=O)Cn1c(=O)n(CCC(=O)NCc2ccco2)c(=O)c2sccc21 (stereo not drawn)	none
CC(=O)c1cccc(NC(=O)Nc2cccnc2)c1	DPM-DC inhibit active
CC1=C(C(=O)Nc2ccccc2)C(c2ccc3c(c2)OCO3)C2=C(CCCC2=O)N1 (stereo not drawn)	Autofluor 339 2.2
CCN1C(=O)c2cccc3c(S(=O)(=O)Nc4nc(C)cs4)ccc1c23	none
C=CCc1ccccc1OCC(CN1CCCCC1)OC(C)=O (stereo not drawn)	none
COC(=O)c1ccc(COc2cccc(OC)c2)o1	none
Cc1nnc2c3cnn(-c4ccc(Cl)cc4)c3ncn12	none
CC1=C(C(=O)Nc2cc(C)ccn2)C(c2ccc(C)cc2)C2=C(CCCC2=O)N1 (stereo not drawn)	Autofluor 339 2.3 (not shown: DPM-DC inhibit)
N#Cc1ccsc1NC(=O)c1ccccn1	none
Cc1ccc(C)c(-c2nc3ccc(N)cc3[nH]2)c1	Autofluor 339 3 (not shown: DPM-DC inhibit)
COc1ccc(OC)c(C2C(C(=O)c3cccs3)=C(O)C(=O)N2CCN(C)C)c1 (stereo not drawn)	none
CC(=O)NC1N=C(C)N(c2ccccc2)C1=O (stereo not drawn)	Spn PMK inh 28.0
Cc1cc(=O)oc2cc(OC(C)C)ccc12	Autofluor 339 2.1 (not shown: DPM-DC inhibit)
COc1ccc2cc3cc(C(=O)Nc4ccc5c(c4)OCCO5)oc3nc2c1	Autofluor 339 2.1
CCCCn1c(SCC(=O)Nc2ccc(OC)cc2)nc2ccc(N3CCOCC3)cc2c1=O	Autofluor 339 2.42
C[C@@H](NC(=O)c1coc(=O)c(Br)c1)c1ccccc1	none
CCOC(=O)C(C)Sc1nc(-c2ccco2)cc(C(F)(F)F)c1C#N (stereo not drawn)	Autofluor 339 2.8
CCN(CC)CCNc1nc2ccccc2n1C	none
O=C1CC(c2ccccc2)C(C(=O)Nc2ccccc2F)N1 (stereo not drawn)	none
Cc1ccc(S(=O)(=O)C2(C(=O)Nc3ccc4c(c3)OCO4)CC2)cc1	none
O=S(=O)(Nc1ccc(F)cc1)N1CCCCCC1	none
Cc1cccc(S(=O)(=O)Nc2nc3ccccc3nc2NCc2ccco2)c1	none
COc1cc2cc(CN(CCCO)S(=O)(=O)c3ccccc3Cl)c(=O)[nH]c2cc1OC	Autofluor 339 3.46, Spn PMK inh 25.0 (not shown: DPM-DC inhibit)
Cc1ccc(S(=O)(=O)c2c(N)n(NC(=O)c3ccco3)c3nc4ccccc4nc23)cc1	Autofluor 339 3.8 (not shown: DPM-DC inhibit)
CC1CCN(C(=O)CSc2nc3ccccc3[nH]2)CC1	Spn PMK inh 32.0
CC1CCCCC1NC(=O)Cn1nc(-c2ccccc2)ccc1=O (stereo not drawn)	none
CCOC(=O)C1CCN(Cc2ccc(N(C)C)cc2)CC1	Spn MK inh 43.0
CC1CN(C(=O)c2scc3c2OCCO3)CC(C)O1 (stereo not drawn)	none
CCc1nc(NC2CCCCC2)c(C#N)c2c1COC(C)(C)C2	none
Nc1nc(SCC(=O)NCc2ccco2)[nH]c(=O)c1-c1ccccc1	none
O=C(Nc1ccc(S(=O)(=O)NC2CCCCC2)cc1)c1ccc(Br)o1	none
COc1ccc(CN2CCN(c3ncccn3)CC2)c(OC)c1	Spn MK inh 49.0
COCCCn1c2nc3ccccc3nc2c2c(=O)n(Cc3ccc(Cl)cc3)cnc21	Autofluor 339 3.8 (not shown: DPM-DC inhibit)
COc1ccc(CCN2CC(C(=O)O)CC2=O)cc1 (stereo not drawn)	none
c1nc(N2CCNCC2)c2sc3nc(N4CCOCC4)c4c(c3c2n1)CCC4	Autofluor 339 2.1 (not shown: DPM-DC inhibit)
COc1ccccc1-n1c(SCC(=O)N2CCCCC2)nnc1-c1ccccc1O	Spn PMK inh 27.0
Cn1c(C(=O)N2CCCC2)cc2c(=O)n(C)c3ccccc3c21	none
COC(=O)C1=C(C)NC(C)=C(C(=O)OC)C1c1ccccc1[N+](=O)[O-]	none
CC(C)(C)c1cc(CCC(=O)N2CCNCC2)c(C(C)(C)C)cc1O	none
Cc1sc2ncnc(Sc3nnnn3-c3ccccc3)c2c1C	Autofluor 339 3.4
COCCCNC(=O)c1c(N)n(-c2ccc3c(c2)OCO3)c2nc3ccccc3nc12	Autofluor 339 2.7
O=C(CSc1nc2cc(Cl)ccc2s1)N1CCN(C(=O)c2ccco2)CC1	none
CC(=O)N1CCN(c2nc3cc4c(cc3nc2NS(=O)(=O)c2ccccc2)OCCO4)CC1	Autofluor 339 2.7, Spn PMK inh 27
COc1ccc2cc(C(=O)NCc3ccco3)c(=O)oc2c1	Autofluor 339 3.3 (not shown: DPM-DC inhibit)
CCc1cc(C(=O)OC)c(NC(=O)c2cc(Br)cs2)s1	Autofluor 339 2.2
Cc1ccc(S(=O)(=O)Nc2ccccc2C(N)=O)cc1	Autofluor 339 3.9 (not shown: DPM-DC inhibit)
CCN(CC)S(=O)(=O)c1ccc(NC(=O)c2cccc3c2C(=O)N(CCOC)C3)cc1	DPM-DC inhibit active
C=CCNS(=O)(=O)c1cccc2cc(C(=O)O)c(O)cc12	Autofluor 339 2.3
CCOc1ccc(S(=O)(=O)NCc2ccco2)c2ccccc12	none
CCC(=O)Nc1c(C#N)c2nc3ccccc3nc2n1C1CCCCC1	Autofluor 339 2.3 (not shown: Spn MK inh, DPM-DC inhibit)
O=C(CSc1nc2ccccc2[nH]1)Nc1ccccc1N1CCOCC1	none
COCCN(CCOC)Cc1c(O)ccc2c3c(c(=O)oc12)CCC3	Autofluor 339 2 (not shown: DPM-DC inhibit)
O=c1oc2ccc3ccccc3c2cc1-c1nnc(-c2ccccc2)o1	Autofluor 339 4.3 (not shown: DPM-DC inhibit)
O=C(c1cc2nc(-c3ccc(F)cc3)cc(C(F)(F)F)n2n1)N1CCCC1	DPM-DC inhibit active
CC(C(=O)NCC1CCCO1)N(C(=O)c1snc(C(N)=O)c1N)c1ccccc1 (stereo not drawn)	Autofluor 339 3.11
CC1(C)CC(C)(O)P(=O)(c2ccccc2)O1 (stereo not drawn)	Spn PMK inh 30.0
COc1ccc(OCC(O)CNc2ccc(Br)cc2)cc1 (stereo not drawn)	none
CC(C)Sc1nc(NCc2ccco2)c2c3c(sc2n1)COC(C)(C)C3	Autofluor 339 2.03 (not shown: DPM-DC inhibit)
CCCCn1c(SCC(=O)c2ccc3c(c2)OCCO3)nnc1-c1ccoc1C	none
CCC(=O)Nc1cccc(NC(=O)CSc2nnnn2Cc2ccccc2)c1	DPM-DC inhibit active
O=C(Nc1ccc2oc(-c3cccnc3)nc2c1)c1cccnc1	none
OCCCc1nc2n(n1)C(c1ccccc1)C=C(c1ccccc1)N2 (stereo not drawn)	none
COc1cc2[nH]c3c(=O)n(CCN4CCCCC4)cnc3c2cc1OC	Autofluor 339 3.63 (not shown: DPM-DC inhibit)
CCOC(=O)C1CCN(Cc2cn[nH]c2-c2ccc(C)cc2)CC1	none
Cc1noc(C)c1CSc1nnc2cc(C)c3ccccc3n12	none
